In PubChem BioAssay (EPA / NIEHS):
“And” between values parts separate entries of the source, which are not always exact repeats. Identical values can stand only once. A structure can be active in one record and inactive in another. The source made the active and inactive calls. How the source made its calls: active means hit-call score of the fitted dose curve at least 0.9, where 1 is the maximum; inactive means score below 0.9.

What was measured:
[1] = read-out: TIMP metallopeptidase inhibitor 1 (TIMP1), TIMP1 (gene 7076); assay: BSK_hDFCGF_TIMP1: BioMAP Diversity Plus: hDFCGF Assay for TIMP metallopeptidase inhibitor 1 (TIMP1) Biomarker Activity (AID 2283062); details: primary human foreskin fibroblasts; actives raise or lower the signal
Summary of the method: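 ELISA readout of TIMP-1 from human dermal foreskin fibroblast cultures 24 h post-dosing. Curves were fitted in both directions against DMSO baseline, with SRB total-protein staining in parallel cultures as a cytotoxicity check.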

[2] = read-out: Monokine induced gamma interferon (MIG), CXCL9 (gene 4283); assay: BSK_hDFCGF_MIG: BioMAP Diversity Plus: hDFCGF Assay for Monokine induced gamma interferon (MIG) Biomarker Activity (AID 2283063); details: primary human foreskin fibroblasts; actives raise or lower the signal
Summary of the method: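 Fibroblasts (human foreskin, primary) dosed, 24 h, MIG by ELISA; fit bidirectional vs DMSO.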

[3] = read-out: Matrix Metallopeptidase 1 (MMP1), MMP1 (gene 4312); assay: BSK_hDFCGF_MMP1: BioMAP Diversity Plus: hDFCGF Assay for Matrix Metallopeptidase 1 (MMP1) Biomarker Activity (AID 2283064); details: primary human foreskin fibroblasts; actives raise or lower the signal
Summary of the method: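 MMP1 levels quantified by ELISA 24 h after dosing human dermal fibroblast cultures, with parallel SRB total-protein staining for overt cytotoxicity. Data fitted in both directions against DMSO baseline.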

[4] = read-out: Vascular cell adhesion molecule 1 (VCAM1), VCAM1 (gene 7412); assay: BSK_hDFCGF_VCAM1: BioMAP Diversity Plus: hDFCGF Assay for Vascular cell adhesion molecule 1 (VCAM1) Biomarker Activity (AID 2283065); details: primary human foreskin fibroblasts; actives raise or lower the signal
Summary of the method: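 ELISA read-out of VCAM-1 on human skin fibroblasts, 24 h post-dose; gain or loss of signal fitted bidirectionally against DMSO baseline.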

[5] = read-out: Plasminogen activator inhibitor-1 (PAI1), SERPINE1 (gene 5054); assay: BSK_hDFCGF_PAI1: BioMAP Diversity Plus: hDFCGF Assay for Plasminogen activator inhibitor-1 (PAI1) Biomarker Activity (AID 2283066); details: primary human foreskin fibroblasts; actives raise or lower the signal
Summary of the method: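 Fibroblasts from human foreskin were treated with test chemical. After 24 h, PAI-1 was measured by ELISA. Activity was fitted in both directions relative to DMSO.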

[6] = read-out: Interferon-gamma inducible Protein 10 (IP10), CXCL10 (gene 3627); assay: BSK_KF3CT_IP10: BioMAP Diversity Plus: KF3CT Assay for Interferon-gamma inducible Protein 10 (IP10) Biomarker Activity (AID 2283068); details: primary human keratinocytes with fibroblasts; actives raise or lower the signal
Summary of the method: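 In a primary skin co-culture of keratinocytes and fibroblasts, IP-10 is quantified by ELISA at 24 h after dosing. SRB staining of parallel wells monitors overt toxicity. Curves are fitted both directions against DMSO.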

[7] = BSK_KF3CT_SRB: Viability Assessment in the BioMAP Diversity Plus: KF3CT Assay (AID 2283069); details: primary human keratinocytes with fibroblasts;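 further: total protein by sulforhodamine B staining as a cytotoxicity measure; read 24 h after compound addition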
Summary of the method: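 Cytotoxicity was gauged by SRB staining (0.1% SRB, 10% TCA fixation, 560 nm) of parallel cultures at 24 h. The cells were primary human skin keratinocytes co-cultured with fibroblasts, and activity was fitted in both directions against DMSO.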

[8] = read-out: Interleukin-1 alpha (IL1a), IL1A (gene 3552); assay: BSK_KF3CT_IL1a: BioMAP Diversity Plus: KF3CT Assay for Interleukin-1 alpha (IL1a) Biomarker Activity (AID 2283070); details: primary human keratinocytes with fibroblasts; actives raise or lower the signal
Summary of the method: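 IL-1a was detected by ELISA 24 h after chemical treatment of a co-culture of human skin keratinocytes and foreskin fibroblasts. Gain or loss of signal was fitted against the DMSO baseline.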

[9] = read-out: TIMP metallopeptidase inhibitor 2 (TIMP2), TIMP2 (gene 7077); assay: BSK_KF3CT_TIMP2: BioMAP Diversity Plus: KF3CT Assay for TIMP metallopeptidase inhibitor 2 (TIMP2) Biomarker Activity (AID 2283071); details: primary human keratinocytes with fibroblasts; actives raise or lower the signal
Summary of the method: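 Chemicals were dosed onto human skin primary co-cultures of keratinocytes and foreskin fibroblasts, and TIMP-2 was measured by ELISA after 24 hours. Activity in either direction was fitted relative to DMSO.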

[10] = read-out: Transforming growth factor beta 1 (TGFb1), TGFB1 (gene 7040); assay: BSK_KF3CT_TGFb1: BioMAP Diversity Plus: KF3CT Assay for Transforming growth factor beta 1 (TGFb1) Biomarker Activity (AID 2283072); details: primary human keratinocytes with fibroblasts; actives raise or lower the signal
Summary of the method: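 KF3CT co-culture (keratinocytes + fibroblasts), 24 h exposure → TGF-b1 ELISA → bidirectional fit, DMSO = baseline. Parallel SRB total-protein staining (0.1% SRB, 10% TCA fixation, 560 nm) for cytotoxicity.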

[11] = read-out: C-C motif chemokine 2 (Homo sapiens) (UniProt P13500); assay: BSK_KF3CT_MCP1: BioMAP Diversity Plus: KF3CT Assay for Monocyte Chemoattractant Protein 1 (MCP1/CCL2) Biomarker Activity (AID 2283073); details: primary human keratinocytes with fibroblasts; actives raise or lower the signal
Summary of the method: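 KF3CT skin co-culture (keratinocytes/foreskin fibroblasts), 24 h post-dose; MCP-1 by ELISA; gain/loss of signal fit bidirectionally vs DMSO baseline.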

[12] = read-out: Matrix Metallopeptidase 9 (MMP9), MMP9 (gene 4318); assay: BSK_KF3CT_MMP9: BioMAP Diversity Plus: KF3CT Assay for Matrix Metallopeptidase 9 (MMP9) Biomarker Activity (AID 2283074); details: primary human keratinocytes with fibroblasts; actives raise or lower the signal
Summary of the method: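 MMP-9 quantified by ELISA after 24 h chemical treatment of primary human skin keratinocyte/fibroblast co-cultures; gain or loss fitted against DMSO, with parallel SRB staining (0.1% SRB, 560 nm) for overt cytotoxicity.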

[13] = read-out: urokinase plasminogen activator (uPA), PLAU (gene 5328); assay: BSK_KF3CT_uPA: BioMAP Diversity Plus: KF3CT Assay for urokinase plasminogen activator (uPA) Biomarker Activity (AID 2283075); details: primary human keratinocytes with fibroblasts; actives raise or lower the signal
Summary of the method: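 ELISA read-out of uPA 24 h after dosing human skin keratinocytes co-cultured with foreskin fibroblasts. Signal change fitted both ways relative to DMSO; sulforhodamine B on parallel cultures marks overt cytotoxicity.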

CD40, CD40 (gene 958) = assay: BSK_LPS_CD40: BioMAP Diversity Plus: LPS Assay for CD40 Biomarker Activity (AID 2283076); details: primary human HUVEC with PBMC; actives raise or lower the signal
Summary of the method: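 ELISA readout of CD40 in HUVEC/PBMC co-culture (BSK_LPS system), 24 h post-dosing; bidirectional curve fit, DMSO baseline; parallel SRB total-protein staining for cytotoxicity.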

[14] = read-out: E-selectin (Homo sapiens) (UniProt P16581); assay: BSK_LPS_Eselectin: BioMAP Diversity Plus: LPS Assay for Eselectin Biomarker Activity (AID 2283077); details: primary human HUVEC with PBMC; actives raise or lower the signal
Summary of the method: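 ELISA readout of E-selectin, 24 h post-dose, HUVEC + PBMC co-culture (LPS system). Gain or loss of signal vs DMSO baseline, bidirectional fit.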

[15] = read-out: Interleukin-8 (IL8), CXCL8 (gene 3576); assay: BSK_LPS_IL8: BioMAP Diversity Plus: LPS Assay for Interleukin-8 (IL8) Biomarker Activity (AID 2283078); details: primary human HUVEC with PBMC; actives raise or lower the signal
Summary of the method: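 HUVEC + PBMC co-culture, LPS-activated; test chemicals dosed, IL-8 read by ELISA at 24 h. Bidirectional curve fit vs DMSO baseline (gain or loss of signal).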

[16] = BSK_LPS_SRB: Viability Assessment in the BioMAP Diversity Plus: LPS Assay (AID 2283079); details: primary human HUVEC with PBMC;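 further: total protein by sulforhodamine B absorbance as a cytotoxicity measure; measured one day after compound addition; fitted in both directions against DMSO so loss or gain of signal counts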
Summary of the method: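 HUVEC + PBMC co-culture, LPS-stimulated; compound 24 h. 10% TCA fix, 0.1% SRB stain, A560. Bidirectional fit vs DMSO.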

[17] = read-out: Interleukin-1 alpha (IL1a), IL1A (gene 3552); assay: BSK_LPS_IL1a: BioMAP Diversity Plus: LPS Assay for Interleukin-1 alpha (IL1a) Biomarker Activity (AID 2283080); details: primary human HUVEC with PBMC; actives raise or lower the signal
Summary of the method: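 HUVEC/PBMC co-culture, LPS system; 24 h after dosing; IL-1a by ELISA; gain or loss of signal fitted bidirectionally vs DMSO baseline.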

[18] = read-out: Monocyte Chemoattractant Protein-1 (MCP1), CCL2 (gene 6347); assay: BSK_LPS_MCP1: BioMAP Diversity Plus: LPS Assay for Monocyte Chemoattractant Protein-1 (MCP1) Biomarker Activity (AID 2283081); details: primary human HUVEC with PBMC; actives raise or lower the signal
Summary of the method: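 ELISA read-out of MCP-1 after 24 h chemical dosing of a human umbilical vein endothelial cell/peripheral blood mononuclear cell co-culture stimulated with LPS. Gain or loss of signal fitted relative to DMSO controls.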

[19] = read-out: Intercellular Adhesion Molecule 1 (ICAM1), ICAM1 (gene 3383); assay: BSK_KF3CT_ICAM1: BioMAP Diversity Plus: KF3CT Assay for Intercellular Adhesion Molecule 1 (ICAM1) Biomarker Activity (AID 2283067); details: primary human keratinocytes with fibroblasts; actives raise or lower the signal
Summary of the method: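 ELISA readout of ICAM-1; KF3CT human skin co-culture (keratinocytes + foreskin fibroblasts), 24 h post-dose; gain/loss fit vs DMSO baseline.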

Measured: AC50

Sequence of E-selectin (Homo sapiens) (P16581 whole entry, looked up): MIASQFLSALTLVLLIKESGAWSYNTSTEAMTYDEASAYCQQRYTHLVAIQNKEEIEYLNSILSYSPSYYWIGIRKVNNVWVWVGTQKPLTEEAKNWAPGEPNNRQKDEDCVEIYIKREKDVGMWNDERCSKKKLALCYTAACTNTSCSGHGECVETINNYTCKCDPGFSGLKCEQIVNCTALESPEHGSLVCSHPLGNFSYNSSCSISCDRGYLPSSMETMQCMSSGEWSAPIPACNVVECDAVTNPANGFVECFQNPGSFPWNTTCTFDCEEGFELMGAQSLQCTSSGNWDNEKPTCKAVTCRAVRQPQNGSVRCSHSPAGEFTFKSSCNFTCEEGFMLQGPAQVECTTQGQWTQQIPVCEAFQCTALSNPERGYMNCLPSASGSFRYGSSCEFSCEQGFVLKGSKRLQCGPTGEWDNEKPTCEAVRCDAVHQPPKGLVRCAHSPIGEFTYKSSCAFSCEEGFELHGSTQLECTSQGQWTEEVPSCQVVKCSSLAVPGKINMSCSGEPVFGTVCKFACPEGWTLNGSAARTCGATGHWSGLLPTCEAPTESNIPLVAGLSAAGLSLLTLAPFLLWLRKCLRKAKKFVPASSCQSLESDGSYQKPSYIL

C=CC(=C)CC/C=C(\C)CCC=C(C)C
not listed: [19]
inactive: all other assays above

COc1cc(OC)nc(NC(=O)NS(=O)(=O)Nc2ccccc2C(=O)N(C)C)n1
active: [15] 0.055 µM | [17] 0.0637 µM
not listed: [12]
inactive: all other assays above

COc1cccc(O)c1
not listed: [19]
inactive: all other assays above

O=C(NO)c1ccccc1
not listed: [13] | [19]
inactive: all other assays above

O=P(O)(O)CCC(F)(F)C(F)(F)C(F)(F)C(F)(F)C(F)(F)C(F)(F)C(F)(F)C(F)(F)F
inactive: [1] | [2] | [3] | [4] | [6] | [7] | [8] | [9] | [11] | [13] | CD40, CD40 (gene 958) | [14] | [15] | [16] | [17] | [18]
active: [2] 0.615 µM | [5] 29.5 µM and 18.4 µM | CD40, CD40 (gene 958) 30 µM | [16] 35.3 µM
